Positions count from the first letter of the chain named.
Key:
Test in all cases: yeast three-hybrid, YBZ-1, SC-Leu-His + 0.5 mM 3-AT, 4 days
Conditions in all cases: tags: N-Gal4 AD-HA kept; label: inside an RPR1-promoter hybrid RNA with tandem MS2 sites; ssRNA
PUM1 PUF domain R5-RKQ = PUM1 PUF domain R5-RKQ (Homo sapiens, UniProt Q14671 828-1176, C1007R;R1008K)
In short: (§1)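 The interaction score is the log change in variant frequency from input to selection. Scores were computed in log2 with a pseudocount of 1 for absent variants, using Illumina sequencing of PCR-amplified repeat regions. The input came from four days on SC-Leu and the selection from four days on SC-Leu-His + 0.5 mM 3-AT. The cells were strain YBZ-1 (LexA–MS2 coat fusion, HIS3 reporter) co-expressing Pumilio-1 PUF domain libraries and matching RNA elements from a centromeric plasmid.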

PUM1 PUF domain R5-FRV = PUM1 PUF domain R5-FRV (Homo sapiens, UniProt Q14671 828-1176, C1007F;Q1011V)
In short: as §1

PUM1 PUF domain R5-RNS = PUM1 PUF domain R5-RNS (Homo sapiens, UniProt Q14671 828-1176, C1007R;R1008N;Q1011S)
In short: as §1

PUM1 PUF domain R2-KIG = PUM1 PUF domain R2-KIG (Homo sapiens, UniProt Q14671 828-1176, N899K;Y900I;Q903G)
In short: as §1

PUM1 PUF domain R2-LWR = PUM1 PUF domain R2-LWR (Homo sapiens, UniProt Q14671 828-1176, N899L;Y900W;Q903R)
In short: as §1

PUM1 PUF domain R6-AFR = biological target: T1, PUM1 PUF domain R6-AFR (Homo sapiens, UniProt Q14671 828-1176, N1043A;Y1044F;Q1047R)
T1 sequence: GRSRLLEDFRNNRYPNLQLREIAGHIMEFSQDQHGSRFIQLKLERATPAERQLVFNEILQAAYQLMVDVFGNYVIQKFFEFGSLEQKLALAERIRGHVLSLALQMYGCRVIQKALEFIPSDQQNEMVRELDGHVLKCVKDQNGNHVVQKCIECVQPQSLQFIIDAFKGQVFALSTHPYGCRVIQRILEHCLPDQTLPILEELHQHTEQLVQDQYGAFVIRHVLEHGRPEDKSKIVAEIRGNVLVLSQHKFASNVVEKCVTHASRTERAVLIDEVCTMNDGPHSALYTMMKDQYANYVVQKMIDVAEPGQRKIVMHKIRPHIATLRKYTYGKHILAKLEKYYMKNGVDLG
In short: as §1

PUM1 PUF domain R1-KMC = PUM1 PUF domain R1-KMC (Homo sapiens, UniProt Q14671 828-1176, S863K;R864M;Q867C)
In short: as §1

PUM1 PUF domain R1-GRN = PUM1 PUF domain R1-GRN (Homo sapiens, UniProt Q14671 828-1176, S863G;Q867N)
In short: as §1

PUM1 PUF domain R6-TFD = biological target: T2, PUM1 PUF domain R6-TFD (Homo sapiens, UniProt Q14671 828-1176, N1043T;Y1044F;Q1047D)
T2 sequence: T1 sequence with A216T, R220D
In short: as §1

PUM1 PUF domain R5-TRY = PUM1 PUF domain R5-TRY (Homo sapiens, UniProt Q14671 828-1176, C1007T;Q1011Y)
In short: as §1

PUM1 PUF domain R3-PFY = PUM1 PUF domain R3-PFY (Homo sapiens, UniProt Q14671 828-1176, C935P;R936F;Q939Y)
In short: as §1

PUM1 PUF domain R4-TRG = PUM1 PUF domain R4-TRG (Homo sapiens, UniProt Q14671 828-1176, N971T;H972R;Q975G)
In short: as §1

PUM1 PUF domain R6-GYK = biological target: T3, PUM1 PUF domain R6-GYK (Homo sapiens, UniProt Q14671 828-1176, N1043G;Q1047K)
T3 sequence: T1 sequence with A216G, F217Y, R220K
In short: as §1

PUM1 PUF domain R6-NFL = biological target: T4, PUM1 PUF domain R6-NFL (Homo sapiens, UniProt Q14671 828-1176, Y1044F;Q1047L)
T4 sequence: T1 sequence with A216N, R220L
In short: as §1

PUM1 PUF domain R4-DHV = PUM1 PUF domain R4-DHV (Homo sapiens, UniProt Q14671 828-1176, N971D;Q975V)
In short: as §1

PUM1 PUF domain R5-NAI = PUM1 PUF domain R5-NAI (Homo sapiens, UniProt Q14671 828-1176, C1007N;R1008A;Q1011I)
In short: as §1

PUM1 PUF domain R1-KTY = PUM1 PUF domain R1-KTY (Homo sapiens, UniProt Q14671 828-1176, S863K;R864T;Q867Y)
In short: as §1

PUM1 PUF domain R7-KWN = PUM1 PUF domain R7-KWN (Homo sapiens, UniProt Q14671 828-1176, S1079K;N1080W;E1083N)
In short: as §1

PUM1 PUF domain R5-NGC = PUM1 PUF domain R5-NGC (Homo sapiens, UniProt Q14671 828-1176, C1007N;R1008G;Q1011C)
In short: as §1

PUM1 PUF domain R1-QGR = PUM1 PUF domain R1-QGR (Homo sapiens, UniProt Q14671 828-1176, S863Q;R864G;Q867R)
In short: as §1

Q: For “GGCUAGAACUAGUGGAUCCCCCGGCGCCCGGCGGCUCGAGCCCGGGUAAGUGUCAAUAGUCUGCAUGCCGCCGGGCGCCAUGCCUGCAGGUCGACUCUAGAAAACAUG”, which binding signal (PUM1 PUF domain R5-RKQ) is on record?
A: Its binding signal is 3.43 log2 enrichment (interaction score).

Q: And the binding signal (PUM1 PUF domain R5-FRV)?
A: The binding signal was 1.98 log2 enrichment (interaction score).

Q: And the binding signal (PUM1 PUF domain R5-RNS)?
A: The binding signal was 3.43 log2 enrichment (interaction score).

Q: For “GGCUAGAACUAGUGGAUCCCCCGGCGCCCGGCGGCUCGAGCCCGGGUAAGUGUAAAGAGUCUGCAUGCCGCCGGGCGCCAUGCCUGCAGGUCGACUCUAGAAAACAUG”, which binding signal (PUM1 PUF domain R2-KIG) is on record?
A: The binding signal was 3.17 log2 enrichment (interaction score).

Q: And the binding signal (PUM1 PUF domain R2-LWR)?
A: Its binding signal is 1.92 log2 enrichment (interaction score).

Q: With “GGCUAGAACUAGUGGAUCCCCCGGCGCCCGGCGGCUCGAGCCCGGGUAAGUGUAAAAAGUCUGCAUGCCGCCGGGCGCCAUGCCUGCAGGUCGACUCUAGAAAACAUG” as the sequence, how does the binding signal (PUM1 PUF domain R2-LWR) read?
A: Its binding signal is 3.68 log2 enrichment (interaction score).

Q: With “GGCUAGAACUAGUGGAUCCCCCGGCGCCCGGCGGCUCGAGCCCGGGUAAGUGCAAAUAGUCUGCAUGCCGCCGGGCGCCAUGCCUGCAGGUCGACUCUAGAAAACAUG” as the sequence, how does the binding signal (PUM1 PUF domain R6-AFR) read?
A: The binding signal was 4.86 log2 enrichment (interaction score).

Q: “GGCUAGAACUAGUGGAUCCCCCGGCGCCCGGCGGCUCGAGCCCGGGUAAGUGUAAAUGGUCUGCAUGCCGCCGGGCGCCAUGCCUGCAGGUCGACUCUAGAAAACAUG” was tested. Which binding signal (PUM1 PUF domain R1-KMC) did it give?
A: Its binding signal is 3.4 log2 enrichment (interaction score).

Q: And the binding signal (PUM1 PUF domain R1-GRN)?
A: Its binding signal is 1.19 log2 enrichment (interaction score).

Q: For “GGCUAGAACUAGUGGAUCCCCCGGCGCCCGGCGGCUCGAGCCCGGGUAAGUGGAAAUAGUCUGCAUGCCGCCGGGCGCCAUGCCUGCAGGUCGACUCUAGAAAACAUG”, which binding signal (PUM1 PUF domain R6-TFD) is on record?
A: The binding signal was 4.99 log2 enrichment (interaction score).

Q: For “GGCUAGAACUAGUGGAUCCCCCGGCGCCCGGCGGCUCGAGCCCGGGUAAGUGUAAAUAGUCUGCAUGCCGCCGGGCGCCAUGCCUGCAGGUCGACUCUAGAAAACAUG”, which binding signal (PUM1 PUF domain R5-TRY) is on record?
A: The binding signal was 4.49 log2 enrichment (interaction score).

Q: What about the binding signal (PUM1 PUF domain R3-PFY) of the same sequence?
A: The binding signal was 4.24 log2 enrichment (interaction score).

Q: And the binding signal (PUM1 PUF domain R6-AFR)?
A: Its binding signal is 4.43 log2 enrichment (interaction score).

Q: And the binding signal (PUM1 PUF domain R4-TRG)?
A: Its binding signal is 5.35 log2 enrichment (interaction score).

Q: What about the binding signal (PUM1 PUF domain R6-GYK) of the same sequence?
A: The binding signal was 2.87 log2 enrichment (interaction score).

Q: What about the binding signal (PUM1 PUF domain R6-NFL) of the same sequence?
A: Its binding signal is 5.25 log2 enrichment (interaction score).

Q: “GGCUAGAACUAGUGGAUCCCCCGGCGCCCGGCGGCUCGAGCCCGGGUAAGUGUACAUAGUCUGCAUGCCGCCGGGCGCCAUGCCUGCAGGUCGACUCUAGAAAACAUG” was tested. Which binding signal (PUM1 PUF domain R4-DHV) did it give?
A: The binding signal was 5.75 log2 enrichment (interaction score).

Q: With “GGCUAGAACUAGUGGAUCCCCCGGCGCCCGGCGGCUCGAGCCCGGGUAAGUGUUAAUAGUCUGCAUGCCGCCGGGCGCCAUGCCUGCAGGUCGACUCUAGAAAACAUG” as the sequence, how does the binding signal (PUM1 PUF domain R5-FRV) read?
A: The binding signal was 2.68 log2 enrichment (interaction score).

Q: And the binding signal (PUM1 PUF domain R5-RNS)?
A: The binding signal was 4.14 log2 enrichment (interaction score).

Q: What about the binding signal (PUM1 PUF domain R5-NAI) of the same sequence?
A: Its binding signal is 3.43 log2 enrichment (interaction score).

Q: With “GGCUAGAACUAGUGGAUCCCCCGGCGCCCGGCGGCUCGAGCCCGGGUAAGUGUAAAUUGUCUGCAUGCCGCCGGGCGCCAUGCCUGCAGGUCGACUCUAGAAAACAUG” as the sequence, how does the binding signal (PUM1 PUF domain R1-KTY) read?
A: The binding signal was 3.93 log2 enrichment (interaction score).

Q: For “GGCUAGAACUAGUGGAUCCCCCGGCGCCCGGCGGCUCGAGCCCGGGUAAGUGUAUAUAGUCUGCAUGCCGCCGGGCGCCAUGCCUGCAGGUCGACUCUAGAAAACAUG”, which binding signal (PUM1 PUF domain R4-DHV) is on record?
A: Its binding signal is 6.27 log2 enrichment (interaction score).

Q: Which binding signal (PUM1 PUF domain R7-KWN) does the source give for “GGCUAGAACUAGUGGAUCCCCCGGCGCCCGGCGGCUCGAGCCCGGGUAAGUCUAAAUAGUCUGCAUGCCGCCGGGCGCCAUGCCUGCAGGUCGACUCUAGAAAACAUG” here?
A: Its binding signal is 5.98 log2 enrichment (interaction score).

Q: How did the binding signal (PUM1 PUF domain R5-NGC) turn out when “GGCUAGAACUAGUGGAUCCCCCGGCGCCCGGCGGCUCGAGCCCGGGUAAGUGUGAAUAGUCUGCAUGCCGCCGGGCGCCAUGCCUGCAGGUCGACUCUAGAAAACAUG” was run?
A: Its binding signal is 3.12 log2 enrichment (interaction score).

Q: For “GGCUAGAACUAGUGGAUCCCCCGGCGCCCGGCGGCUCGAGCCCGGGUAAGUGUAAAUCGUCUGCAUGCCGCCGGGCGCCAUGCCUGCAGGUCGACUCUAGAAAACAUG”, which binding signal (PUM1 PUF domain R1-QGR) is on record?
A: Its binding signal is 2.69 log2 enrichment (interaction score).

Q: And the binding signal (PUM1 PUF domain R1-GRN)?
A: Its binding signal is 3.33 log2 enrichment (interaction score).

From paper PMC8384837, “Expanding the binding specificity for RNA recognition by a PUF domain”
